Data reported in ChEMBL document CHEMBL3988442, “University of Dundee, Small-Polar-MMV Screening Library” (2021).
“And” between values parts separate entries of the source, which are not always exact repeats. Identical values can stand only once. Screen size: about 34,000 compounds; about 290 (0.85%) showed an effect of 50% or more. Many of the other results were omitted from the sample, so strong results are more common in it than they were.

Test system: Plasmodium falciparum
Test: Plasmodium falciparum sporozoite viability assay
Format: functional, organism-based
Design: scale not given: in the data most compounds retested in dose-response had high values

SMILES | Percent Effect [%] | Percent Effect (10 mM as filed; unlikely as a test dose)
O=C(CCCc1ccccn1)N1CCCC(n2cccn2)C1 (stereo unspecified) | 0.2979 | –
Cc1ccc(C2CN(Cc3cccc4[nH]ccc34)CCO2)nc1 (stereo unspecified) | 9.691 | –
c1cc(-c2noc(CN3CCc4c(ncn4C4CC4)C3)n2)cs1 | – | 83.48% and 80.24%
COCCC(=O)N1CCCN(Cc2nccn2C(C)C)CC1 | 9.219 | –
COc1cccc(C(=O)Nc2ccc(OC3CCN(C)CC3)cc2)c1 | – | 24.26% and 49.56% and 59.7%
CS(=O)(=O)NC1CCCN(C(=O)NCc2ccoc2)C1 (stereo unspecified) | 4.932 | –
CN(C)CC1CN(Cc2nc(-c3ccccn3)no2)CCO1 (stereo unspecified) | 24.23 | –
N#Cc1ccc(NCCC(=O)N2CCCc3ccccc32)nc1 | -11.08 | –
CCNCc1ccc(OCc2ccc3c(c2)OCCO3)cc1.Cl | – | -24.62% and -4.131%
COc1ccc(CN(Cc2ccccn2)Cc2cncn2C)cc1.O=C(O)CC(O)(CC(=O)O)C(=O)O | 3.185 | –
CC(C)(C)n1ncc2c1CCCC2NCc1ccc2c(c1)OCCO2 (stereo unspecified) | – | 101% and 99.54%
CC(=O)N1CCC(C(=O)c2cnn(-c3ccccc3)c2N)C1 (stereo unspecified) | -4.265 | –
Cc1c[nH]nc1C1CCN(C(=O)C2CCOCC2)C1 (stereo unspecified) | -9.491 | –
CC(NC(=O)CCCc1nc(C(C)(C)C)no1)c1ccccn1 (stereo unspecified) | 4.866 | –
CC(=O)NC1CCCN(C(=O)CNc2cc(Cl)cc(Cl)c2)C1 (stereo unspecified) | -3.441 | –
CCOc1ncccc1NC(=O)Nc1c(C)nn(C(C)C)c1C | 2.999 | –
CC(Nc1nccc(CCC(F)(F)F)n1)c1nc(-c2ccncc2)no1 (stereo unspecified) | – | -11.17% and -18.73%
Cc1ccnc(NC(=O)c2cnc(C3CCCNC3)cn2)c1 (stereo unspecified) | – | 70.96% and 81.72% and 59.47%
CN(Cc1ccncc1)C1CC2(CCN(Cc3ccccn3)CC2)C1 | -12.29 | –
CC(=O)N1CCCC1c1ccc(C(=O)N2CCOCC2)s1 (stereo unspecified) | 9.227 | –
COCCN(C)c1ccc(NCc2ccsc2)nc1 | – | 67.62% and 57.94%
COc1cccc(CNC(=O)C(c2cccc(F)c2)N2CCOCC2)c1 (stereo unspecified) | -3.044 | –
Cc1cnn(CC2CCCN2Cc2nc(N)c3ccccc3n2)c1 (stereo unspecified) | – | 22.63% and 18.94% and 34.15%

SMILES | Percent Effect [%] | Percent Effect (10 mM as filed; unlikely as a test dose)
O=C(O)c1ccc(=O)n(CC(c2ccc(Cl)cc2)N2CCOCC2)c1 (stereo unspecified) | 5.86 | –
CCOc1ccc(C(=O)N2CCCC(n3ccnc3C)C2)cc1OC (stereo unspecified) | 0.3069 | –
Cl.Cl.Cn1nc(C2CNCCO2)cc1CCOc1ccc(Cl)cc1 (stereo unspecified) | -1.356 | –
CCN1CCN(C(C)CNC(=O)Nc2nnc(C)s2)CC1 (stereo unspecified) | -9.257 | –
Cc1cc(Cc2cccc(C(F)(F)F)c2)cc(C2CCCNC2)n1 (stereo unspecified) | 4.537 | –
COc1ccc(-c2noc(-c3ccc(N4CCC[C@H]4CO)nc3)n2)cc1 | – | 49.77% and 66.78% and 41.57%
Cn1ccnc1C(=O)N1CCC2(CCN2Cc2ccc(F)cc2)C1.O=C(O)C(F)(F)F (stereo unspecified) | -1.35 | –
CCCNC(=O)c1cc(C2CCCN(Cc3ccccn3)C2)no1 (stereo unspecified) | 2.586 | –
CC(=O)N1CCOC(c2ccnc(N(C)C)n2)C1 (stereo unspecified) | 3.741 | –
O=C(O)CC(O)(CC(=O)O)C(=O)O.OC1CCN(Cc2ccnc(-c3cccnc3)n2)CC1 | -11.33 | –
CN1CCn2nc(-c3nc4ccccc4n3C)cc2C1 | – | 21.76% and 43.98%
CC(=O)NC1CCCN(C(=O)Nc2nnc(C(C)C)s2)C1 (stereo unspecified) | – | 68.35% and 80.73%
Cc1ncncc1C(=O)N1CCOC(C)(C(=O)NC2CCCC2)C1 (stereo unspecified) | 12.89 | –
Cc1nc(N(CCC(N)=O)Cc2ccccc2)c2nc(C)oc2n1 | 2.982 | –
CN(C)CCO[C@H]1CN(Cc2ccco2)[C@@H]2COC[C@H]12.O=C(O)C(F)(F)F.O=C(O)C(F)(F)F | 12.07 | –
CC1CCN(S(=O)(=O)NCc2ccccc2Cn2cccn2)CC1 | 3.533 | –
CC(C)(C)c1cn2nc(N3CCCC(Cn4cncn4)C3)sc2n1 (stereo unspecified) | – | 61.38% and 60.13% and 50.37%
CN(C)C(=O)c1cccnc1SCc1ccccc1Cl | -19.98 | –
Cn1cc(-c2nc(CN3CCc4c(ncn4C)C3)cs2)cn1 | – | 16.12% and 15.46% and 16.04%
Cn1cnc2c1CCN(c1ccnc(-c3ccccc3)n1)C2 | – | 23.08% and 36.96% and 19.93%
Cc1cccc(CN2CCCCC2c2n[nH]cc2-c2cc(C)no2)c1.Cl (stereo unspecified) | – | -21.49% and -8.887% and 2.992%
CN1CC2(CCCN(Cc3nnc(-c4ccco4)o3)CC2)OC1=O (stereo unspecified) | – | -3.132% and -3.886%
O=C(c1ccc[nH]1)N1C[C@H]2CN(Cc3cccc(F)c3)C(=O)[C@H]2C1 | 12.11 | –

SMILES | Percent Effect [%] | Percent Effect (10 mM as filed; unlikely as a test dose)
CC(=O)N1N=C(c2ccccc2)OC1C(=O)NCCc1ccc(C)cc1 (stereo unspecified) | -14.76 | –
CC(c1ccccn1)N(C)Cc1cc2cc3c(cc2[nH]c1=O)OCO3 (stereo unspecified) | – | 18.92% and 31.37% and 23.56%
CC(C)C(=O)N(C)CC(=O)Nc1ccc(Br)cn1 | 14 | –
CCc1ccc(C(=O)NCc2ccnc(N3CCN(C)CC3)c2)o1 | 8.293 | –
Cc1noc(C2CCN(C(=O)c3ccc(N(C)C)nc3)CC2)n1 | 4.187 | –
COc1ncccc1CN1CCC2(CC1)CC(OCC1CC1)CO2.O=C(O)C(F)(F)F (stereo unspecified) | 8.839 | –
CC(=O)N1CCCC(Cc2cncc(Br)c2)C1 (stereo unspecified) | 6.529 | –
OCC1CCCN1c1cc(NCc2ccsc2)ncn1 (stereo unspecified) | 11.95 | –
c1coc(-c2noc(CN3CCc4c(ncn4C4CC4)C3)n2)c1 | – | 9.104% and 3.38%
CCC(=O)N1CCCC(C(=O)c2cnn(-c3ccc(F)cc3)c2N)C1 (stereo unspecified) | – | 46.01% and 80.8% and 57.02%
CC(C)(C)n1ncc2c1CCCC2NCc1cccc(C(N)=O)c1 (stereo unspecified) | – | -6.583% and -14.2%
CN(C)C(=O)CN1CCC2(CCN(S(C)(=O)=O)CC2)C1=O | 9.72 | –
CSc1ccc(CNC2CCCc3c2cnn3C)cc1.Cl (stereo unspecified) | 2.328 | –
CCCC(=O)N1CCCC(c2ccccn2)C1 (stereo unspecified) | -4.87 | –
Cc1ccnc(NC(=O)CSCc2cccnc2)c1 | – | 65.53% and 89.16%
Cn1cnc2c1CCN(Cc1csc(-c3ccc(F)cc3)n1)C2 | – | -9.047% and 9.476% and -2.391%
CCn1c(N)nc2cc(C(=O)NCCNc3ncccc3C)cnc21 | – | -11.01% and -17.43%
O=C(CCn1ccnc1)N1CCC(c2nnc(-c3ccccn3)o2)CC1 | 18.74 | –
COCc1noc(-c2ccc(N3CCCC3c3nccs3)nc2)n1 (stereo unspecified) | 12.02 | –
CC(=O)Nc1nc(C(=O)N2CCCC(c3cc(C)[nH]n3)C2)cs1 (stereo unspecified) | 3.993 | –
Cc1cccc(NC(=O)c2cncc(C3CCNCC3)n2)n1 | 3.261 | –
Cc1cc(OCC(O)c2nc3c([nH]2)CC(C)(C)CNC3=O)ccc1Cl (stereo unspecified) | 5.403 | –
O=C(Nc1ccccc1)c1nn(C2CCS(=O)(=O)C2)c2c1CCCC2 (stereo unspecified) | – | 23.34% and 42.14% and 38.32%

SMILES | Percent Effect [%] | Percent Effect (10 mM as filed; unlikely as a test dose)
COc1ccc(CN2Cc3[nH]nc(C(=O)N(C)C)c3C2)cc1 | 11.47 | –
CC(=O)NC1CCCN(C(=O)Nc2cccnc2-n2cccn2)C1 (stereo unspecified) | -4.732 | –
Cc1nn(C)c(C)c1-c1cnc(C2CCCN(C)C2)cn1 (stereo unspecified) | – | -21.75% and -20.87% and 0.3933%
CN(CCc1ccccn1)C(=O)c1cnn(-c2ccccc2F)c1N | -5.321 | –
CC(=O)N1CCC(c2ccnc(Nc3ccc(C)cn3)n2)C1 (stereo unspecified) | – | -6.604% and -1.275% and 4.318%
CC(C)N1c2sc(-c3ccsc3)nc2CC1C(=O)NC1CCCC1 (stereo unspecified) | – | 80.44% and 80.12%
COc1ncccc1CN1CCc2[nH]nc(C(=O)N(C)C)c2C1 | 10.07 | –
O=C(C1CCOCC1)N1CCc2ncc(CN3CCCCC3)n2CC1 | -3.866 | –
N#Cc1c(C2CCOC2)cc(-c2ccc(N3CCCCC3)cc2)nc1N (stereo unspecified) | – | 29.44% and 63.96% and 52.39%
CC(=O)N1CCCC1(C)c1nc(C)no1 (stereo unspecified) | 0.7282 | –
CC(C)c1nc2cc(NC(=O)c3n[nH]c4c3CCC4)ccc2n1C | – | 73.89% and 87.21%
CC(C)c1nnc(NC(=O)NC2CCN(Cc3ccccc3)C2)s1 (stereo unspecified) | 14.49 | –
CN(C)CCOCC1CN(Cc2ccc(F)cc2)Cc2nnn(C)c21.O=C(O)C(F)(F)F.O=C(O)C(F)(F)F (stereo unspecified) | 3.947 | –
CCn1ccc(C(=O)N(C)Cc2cnn(-c3cccc(OC)c3)c2)n1 | – | -38.3% and -41.56%
Cc1nc(COc2ccc(N(C)S(C)(=O)=O)cc2)sc1C | – | 53.33% and 78.78% and 74.56%
COc1cccc(CN2CCCCCC2c2sccc2C)c1O (stereo unspecified) | – | 49.38% and 41.71%
CCOC(=O)C1CCCN(c2ccc(-c3nc(C)no3)cn2)C1 (stereo unspecified) | -0.4292 | –
O=C(c1ccncc1)N1CCc2[nH]nc(Nc3ccccc3)c2C1 | -2.217 | –
CCn1cc(NC(=O)NCCc2ccc3c(c2)OCCO3)cn1 | -0.8103 | –
CN1CCC(c2cccc(-c3cccc(C(=O)O)c3)n2)CC1 | 10.86 | –
CC1COCCN1C(=O)COc1ccc(Oc2ccccn2)cc1 (stereo unspecified) | – | 62.7% and 63.29% and 47.53%
Cc1oncc1C(=O)N1CC[C@H]2[C@@H]1CCC(=O)N2CC1CCOCC1 | 5.199 | –
